Test results reported in PubChem BioAssay.
A number with no mark means an inactive call. No rule for the calls is given here.

These compounds were tested against Pantothenate synthetase (Mycobacterium tuberculosis (strain ATCC 25618 / H37Rv)) (UniProt P9WIL5) (assay: Recombinant Mtb pantothenate synthetase (PanC) inhibitors, coupled enzyme, confirmatory (AID 375;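 also: 0% = full reaction with vehicle and 100% = no enzyme background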)). Details: coupled enzyme assay; at 10 µM, hits give high values.
Chain of Pantothenate synthetase (Mycobacterium tuberculosis (strain ATCC 25618 / H37Rv)) (P9WIL5 whole entry, looked up): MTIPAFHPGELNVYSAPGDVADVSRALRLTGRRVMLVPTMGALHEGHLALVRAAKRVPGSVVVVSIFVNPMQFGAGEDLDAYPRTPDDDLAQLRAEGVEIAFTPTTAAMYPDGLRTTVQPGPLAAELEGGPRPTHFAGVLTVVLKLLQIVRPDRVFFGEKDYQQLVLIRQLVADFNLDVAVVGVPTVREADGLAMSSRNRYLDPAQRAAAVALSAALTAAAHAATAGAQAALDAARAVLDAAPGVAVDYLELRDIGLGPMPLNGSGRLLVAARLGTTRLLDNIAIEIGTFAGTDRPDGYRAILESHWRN

| Compound | inhibition [%] |
| --- | --- |
| O=C(C1=C(O)C(=O)N(Cc2ccccc2)C1c1ccncc1)c1ccco1 (centres undefined) | 0 |
| O=C(Nc1cccc(NC(=O)c2ccco2)c1)c1ccc2c(c1)OCO2 | 0 |
| CC(=O)NCC(=O)N(Cc1ccco1)C1(C(=O)NC2CCCCC2)CCCCC1 | 0 |
| C=CCn1c(C)cc(C(=O)CSc2nc3ccccc3o2)c1C | 9 |
| COC(=O)CSc1nnc(-c2ccc(OC)cc2OC)o1 | 0 |
| O=C(Nc1ccc2c(c1)OCO2)N1CCN(c2ncccn2)CC1 | 0 |
| N#Cc1ccc(CSc2nnc(-c3cccs3)n2-c2ccccc2)cc1 | 0 |
| CCCc1cc(C(=O)Nc2ccccc2C(=O)OC)no1 | 0 |
| Cc1nc2scc(-c3cccs3)c2c(=O)n1-n1cccc1 | 4 |
